From PubChem BioAssay (Tox21) come the findings set out here.

Records with an inconclusive call do not appear. Some compounds were tested as several samples or in several runs, with calls that do not always agree. Calls of active or inactive are those of the source. Unless noted, the call rests on the fitted dose curve.

Experiment [1] in a line: Nuclear factor erythroid 2-related factor 2/antioxidant responsive element (Nrf2/ARE) small molecule agonists: qHTS cell viability counter screen in human keratinocytes (AID 1919968; active means well fitted curve in the direction sought with a large enough effect in the repeat runs; an effect the other way counts as inactive or inconclusive; further: nearly all actives have a fitted effect of over 55% in size). Summed up:
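KeratinoSens cells (HaCaT keratinocytes stably carrying an ARE-luciferase reporter) were seeded at 1,500 cells/well and rested 5 h at 37 C/5% CO2. They were then exposed to compounds in DMSO for 23 h. Viability was read by CellTiter-Fluor fluorescence after 1 h.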

Experiment [2] in a line: Nuclear factor erythroid 2-related factor 2/antioxidant responsive element (Nrf2/ARE) small molecule agonists: luciferase reporter gene qHTS assay in human keratinocytes (AID 1919969). Further: nearly all actives have a fitted effect of over 35% in size.
For experiment [3], the target named is Gonadotropin-releasing hormone receptor (Homo sapiens) (UniProt P30968). In words: Human gonadotropin-releasing hormone receptor (GnRHR) small molecule agonists, calcium flux assay in GnRHR-HEK293 cells (AID 1920063). Further: nearly all actives have a fitted effect of over 35% in size. Summed up: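 HEK293 cells stably expressing human GnRHR were plated 18 h at 37 °C, loaded with calcium dye 1 h at 37 °C, then given compound in agonist mode; fluorescence (Ex/Em 480/540) read kinetically for 3 min at 1 s intervals.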
Chain of Gonadotropin-releasing hormone receptor (Homo sapiens) (P30968 whole entry, looked up): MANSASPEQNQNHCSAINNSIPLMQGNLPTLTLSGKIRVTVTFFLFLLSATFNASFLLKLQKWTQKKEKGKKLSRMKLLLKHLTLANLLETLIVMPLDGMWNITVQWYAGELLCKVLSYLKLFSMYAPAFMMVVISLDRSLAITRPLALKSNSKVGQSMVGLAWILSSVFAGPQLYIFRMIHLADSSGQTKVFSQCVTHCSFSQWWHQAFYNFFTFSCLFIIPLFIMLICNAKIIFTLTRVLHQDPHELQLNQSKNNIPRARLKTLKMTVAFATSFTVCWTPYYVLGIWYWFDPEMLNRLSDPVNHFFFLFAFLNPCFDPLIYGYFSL

Experiment [4] concerns the target KiSS-1 receptor (Homo sapiens) (UniProt Q969F8). Nature of the experiment: Human kisspeptin (KISS1R) small molecule agonists, calcium flux assay in KISS1R-HEK293 cells (AID 1920064; active means well fitted curve in the direction sought with a large enough effect in the repeat runs; an effect the other way counts as inactive or inconclusive). A digest of the protocol: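 HEK293 cells stably expressing human KISS1R were plated 18 h at 37 °C, loaded with calcium dye for 1 h at 37 °C, then given compound by pin tool. Fluorescence (Ex/Em 480/540) was read kinetically for 3 min.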

A short description of experiment [5]: G protein-coupled receptor (GPCR) small molecule agonists, calcium flux assay: HEK293 wild type cell line counter screen (AID 1920065). Summed up: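 Cells were plated and cultured 18 h at 37 C/5% CO2, then loaded with calcium dye for 1 h at 37 C. Compounds in DMSO were pin-transferred in agonist mode, and fluorescence (Ex/Em 480/540) was read kinetically for 3 min at 1 s intervals.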

The nature of experiment [6]: p53 small molecule agonists, cell-based qHTS assay with human liver microsomes (AID 1963577). Summed up: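 p53RE-bla cells, 4,000/well, compound added after 5 h, with human liver microsomes 0.5 mg/mL and NADPH 0.5 mg/mL final; 16 h at 37 C, then LiveBLAzer 2 h RT, fluorescence.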
Experiment [7] can be described thus: p53 small molecule agonists, cell-based qHTS assay with rat liver microsomes (AID 1963578). A digest of the protocol:
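p53RE-bla cells, 4,000/well, pre-incubated 5 h, then given compounds plus rat liver microsomes (0.5 mg/mL final) and NADPH (0.5 mg/mL final). Incubation 16 h at 37 C; beta-lactamase reporter read by LiveBLAzer fluorescence after 2 h at room temperature.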

A short description of experiment [8]: p53 small molecule agonists, cell-based qHTS assay with human liver microsomes: qHTS cell viability counter screen (AID 1963579). Further: nearly all actives have a fitted effect of over 45% in size. Summed up:
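p53RE-bla cells, 4,000/well, dosed 5 hours after plating, with human liver microsomes (0.5 mg/mL final) plus NADPH (0.5 mg/mL final), 16 hours at 37 C. Viability read as CellTiter-Glo luminescence after 30 min at room temperature.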

Experiment [9] is described as follows: p53 small molecule agonists, cell-based qHTS assay with rat liver microsomes: qHTS cell viability counter screen (AID 1963580). Further: nearly all actives have a fitted effect of over 45% in size. Summed up: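 p53RE-bla HCT-116 cells (4,000/well) rested 5 h at 37 C, then given Tox21 compounds in DMSO with rat liver microsomes (0.5 mg/mL final) plus NADPH (0.5 mg/mL final) for 16 h at 37 C. Viability read by CellTiter-Glo luminescence after 30 min at room temperature.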

A short description of experiment [10]: p53 small molecule agonists, cell-based qHTS assay: qHTS cell viability counter screen (AID 1963581). Further: nearly all actives have a fitted effect of over 45% in size. Summed up:
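p53RE-bla HCT-116 cells were exposed to compounds for 16 h at 37 C; after the beta-lactamase FRET read in the same wells, CellTiter-Glo was added and luminescence (intracellular ATP) read after 30 min at room temperature.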

A short description of experiment [11]: p53 small molecule agonists, cell-based qHTS assay (AID 1963582; active means well fitted activation curve with a large enough effect in the signal ratio in the repeat runs, not every such curve was filed as active; the % refers to the signal ratio). A digest of the protocol: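 p53RE-bla beta-lactamase reporter cells rested 5 h at 37 C/5% CO2, then received compounds in DMSO by pin transfer and were incubated 16 h at 37 C. LiveBLAzer B/G FRET substrate was loaded for 2 h at room temperature before fluorescence reading.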
The target of experiment [12] is 5-hydroxytryptamine receptor 2A (Homo sapiens) (UniProt P28223). Nature of the experiment: 5-hydroxytryptamine receptor 2A (HTR2A) small molecule antagonists, cell-based qHTS assay (AID 1963586). Further: nearly all actives have a fitted effect of over 45% in size. A digest of the protocol: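 Antagonist-mode intracellular calcium assay: DOI (4 nM) added after 5 min compound pre-incubation at room temperature to dye-loaded HTR2A-CHO cells. Fluorescence followed for 3 min, sampled every second.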
Chain of 5-hydroxytryptamine receptor 2A (Homo sapiens) (P28223 whole entry, looked up): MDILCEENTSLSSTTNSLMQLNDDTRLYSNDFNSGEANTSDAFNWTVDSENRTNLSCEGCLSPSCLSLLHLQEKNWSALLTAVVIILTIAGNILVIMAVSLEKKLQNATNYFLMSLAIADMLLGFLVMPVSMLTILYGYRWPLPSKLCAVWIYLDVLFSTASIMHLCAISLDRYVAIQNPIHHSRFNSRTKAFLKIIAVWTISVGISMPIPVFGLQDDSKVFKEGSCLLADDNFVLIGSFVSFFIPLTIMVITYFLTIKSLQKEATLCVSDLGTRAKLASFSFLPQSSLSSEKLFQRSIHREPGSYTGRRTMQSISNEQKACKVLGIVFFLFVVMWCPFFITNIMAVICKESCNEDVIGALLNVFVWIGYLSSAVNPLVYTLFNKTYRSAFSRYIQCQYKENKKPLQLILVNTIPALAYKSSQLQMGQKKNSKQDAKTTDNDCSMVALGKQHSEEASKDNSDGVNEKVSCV

Experiment [13] shares this target. In words: 5-hydroxytryptamine receptor 2A (HTR2A) small molecule agonists, cell-based qHTS assay (AID 1963587). Further: nearly all actives have a fitted effect of over 30% in size. Summed up: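 HTR2A-CHO cells, plated 18 h at 37 C/5% CO2, dye-loaded 1 h at 37 C; compounds in DMSO added by pin tool (agonist mode). Intracellular calcium flux read as kinetic fluorescence on FDSS over 2 min at 1 s intervals.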
Experiment [14] addresses Muscarinic acetylcholine receptor M1 (Homo sapiens) (UniProt P11229). Nature of the experiment: Cholinergic receptor muscarinic 1 (CHRM1) small molecule antagonists, cell-based qHTS assay (AID 1963588). Further: nearly all actives have a fitted effect of over 40% in size. Further: potency means the concentration at half of the fitted maximal effect. Summed up: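 CHRM1-CHO calcium-flux assay, antagonist mode. Cells were seeded 18 h, dye-loaded 1 h at 37 C and given compound for 5 min at RT, then acetylcholine was added at 50nM. FDSS fluorescence was read 3 min; 15 concentrations, three runs.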

The target is the same in experiment [15]. In words: Cholinergic receptor muscarinic 1 (CHRM1) small molecule agonists, cell-based qHTS assay (AID 1963589). Further: nearly all actives have a fitted effect of over 35% in size. Summed up:
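CHO cells stably expressing human CHRM1, seeded 18 h at 37 C/5% CO2, dye-loaded 1 h at 37 C, then given compound in agonist mode; intracellular calcium fluorescence read kinetically at 1 s intervals. Fifteen concentrations, three independent runs.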

The nature of experiment [16]: cAMP Responsive Elements (CRE) small molecule agonists, cell-based qHTS assay (AID 1963590). Summed up: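 CRE-bla HEK 293T cells in DMEM with 10% dialyzed FBS, NEAA, pyruvate and 25 mM HEPES were plated 18 h at 37 C/5% CO2, then exposed to compounds in DMSO for 3 h before LiveBLAzer B/G FRET substrate addition.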
The nature of experiment [17]: cAMP Responsive Elements (CRE) small molecule antagonists, cell-based qHTS assay (AID 1963591; active means well fitted inhibition curve with a large enough effect in the signal ratio in the repeat runs, not every such curve was filed as active; the % refers to the signal ratio). A digest of the protocol: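 CRE-bla HEK293T cells were plated 18 h at 37 °C/5% CO2, pinned with compound in DMSO, then stimulated with NKH477 at 0.25 uM final for 3 h. LiveBLAzer B/G FRET substrate was added and plates incubated 2 h at room temperature.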
The target in experiment [18] is Beta-2 adrenergic receptor (Homo sapiens) (UniProt P07550). In words: Adrenergic beta2 receptor (ADRB2) small molecule antagonists, cell-based qHTS assay (AID 1963592). Further: series mostly up to about 92 µM; nearly all actives have a fitted effect of over 50% in size. A digest of the protocol:
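Cells (CHO, stable ADRB2 overexpression) incubated 18-20hr at 37C; compounds added from DMSO; agonist mix (1nM isoproterenol, 100uM IBMX, 25uM Ro-20-1724) added; 0.5hr RT; d2-cAMP and anti-cAMP-cryptate added; 1hr RT; 665/615 nm read.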

Experiment [19] deals with D(2) dopamine receptor (Homo sapiens) (UniProt P14416). In words: Dopamine D2 receptor (DRD2) small molecule agonists, cell-based qHTS assay (AID 1963594). Further: nearly all actives have a fitted effect of over 35% in size. Summed up:
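HEK293 cells stably expressing DRD2 were cultured 24 h at 37 C, then given Ro20-1724 (0.1 mM final) and compounds for 10 min at room temperature. NKH477 (200nM) was then added for 30 min. cAMP was read by HTRF.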

Experiment [20] has the same target. Nature of the experiment: Dopamine D2 receptor (DRD2) small molecule antagonists, cell-based qHTS assay (AID 1963595; active means well fitted inhibition curve with a large enough effect in the signal ratio in the repeat runs, with a control signal flat; the % refers to the signal ratio). A digest of the protocol:
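HEK293 cells stably expressing DRD2, preincubated with 0.1 mM Ro20-1724 and compounds 10 min, were stimulated with 200 nM NKH477 plus 12 nM quinpirole for 30 min at room temperature; cAMP measured by HTRF (665/620 nm).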

Chain of D(2) dopamine receptor (Homo sapiens) (P14416 whole entry, looked up): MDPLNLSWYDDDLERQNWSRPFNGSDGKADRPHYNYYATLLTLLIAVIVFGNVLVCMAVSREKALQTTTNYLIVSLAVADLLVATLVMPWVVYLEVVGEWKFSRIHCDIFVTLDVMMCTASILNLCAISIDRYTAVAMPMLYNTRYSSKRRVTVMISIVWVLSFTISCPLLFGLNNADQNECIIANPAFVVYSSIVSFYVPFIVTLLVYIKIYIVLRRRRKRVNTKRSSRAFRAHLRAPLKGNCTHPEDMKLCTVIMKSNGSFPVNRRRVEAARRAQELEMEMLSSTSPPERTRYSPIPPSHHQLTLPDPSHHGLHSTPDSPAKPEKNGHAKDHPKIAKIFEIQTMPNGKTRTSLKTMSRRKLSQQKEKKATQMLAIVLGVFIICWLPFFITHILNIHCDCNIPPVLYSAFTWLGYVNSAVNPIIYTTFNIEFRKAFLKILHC
Chain of Beta-2 adrenergic receptor (Homo sapiens) (P07550 whole entry, looked up): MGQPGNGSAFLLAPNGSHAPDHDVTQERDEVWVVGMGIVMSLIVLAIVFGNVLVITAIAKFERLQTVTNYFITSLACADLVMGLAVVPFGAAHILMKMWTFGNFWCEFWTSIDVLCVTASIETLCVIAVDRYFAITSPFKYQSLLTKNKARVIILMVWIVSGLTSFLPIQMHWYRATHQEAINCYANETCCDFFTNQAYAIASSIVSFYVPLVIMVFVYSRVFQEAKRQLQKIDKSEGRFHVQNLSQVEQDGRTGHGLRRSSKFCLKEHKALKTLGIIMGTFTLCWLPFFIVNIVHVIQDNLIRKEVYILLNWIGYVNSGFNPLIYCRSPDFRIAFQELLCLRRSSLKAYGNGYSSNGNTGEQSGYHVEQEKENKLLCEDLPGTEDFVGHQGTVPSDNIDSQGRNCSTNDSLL
Chain of KiSS-1 receptor (Homo sapiens) (Q969F8 whole entry, looked up): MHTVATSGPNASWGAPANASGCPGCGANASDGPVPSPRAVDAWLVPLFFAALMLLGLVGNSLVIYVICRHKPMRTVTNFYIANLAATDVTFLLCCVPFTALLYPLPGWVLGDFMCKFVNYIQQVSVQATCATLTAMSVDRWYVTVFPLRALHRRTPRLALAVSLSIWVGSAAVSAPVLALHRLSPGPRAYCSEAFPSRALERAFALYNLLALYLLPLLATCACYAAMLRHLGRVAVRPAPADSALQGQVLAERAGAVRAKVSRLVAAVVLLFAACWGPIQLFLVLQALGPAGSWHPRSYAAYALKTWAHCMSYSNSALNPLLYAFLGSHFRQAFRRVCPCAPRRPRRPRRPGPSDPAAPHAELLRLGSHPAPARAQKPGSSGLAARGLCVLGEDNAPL
Chain of Muscarinic acetylcholine receptor M1 (Homo sapiens) (P11229 whole entry, looked up): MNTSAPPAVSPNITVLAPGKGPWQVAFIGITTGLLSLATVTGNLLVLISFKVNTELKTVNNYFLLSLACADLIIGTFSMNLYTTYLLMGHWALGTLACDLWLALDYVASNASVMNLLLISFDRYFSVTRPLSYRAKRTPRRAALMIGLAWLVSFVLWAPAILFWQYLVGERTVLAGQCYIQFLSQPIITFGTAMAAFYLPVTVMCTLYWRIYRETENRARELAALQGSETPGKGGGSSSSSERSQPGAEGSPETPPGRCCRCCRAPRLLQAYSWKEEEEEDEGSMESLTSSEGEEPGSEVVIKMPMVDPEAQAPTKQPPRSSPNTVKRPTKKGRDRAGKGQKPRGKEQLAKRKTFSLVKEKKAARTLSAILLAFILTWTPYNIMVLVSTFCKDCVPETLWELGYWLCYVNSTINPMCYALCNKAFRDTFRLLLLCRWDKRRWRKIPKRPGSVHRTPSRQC

Turning to `COCC(=O)O`, the Potency result in experiment [1], in experiment [2], in experiment [3], in [4], in experiment [5] and in [6] was “inactive” throughout. The Potency result in experiment [7], in experiment [8], in [9], in [10], in experiment [11] and in experiment [12] was “inactive” throughout. Also, the Potency result in experiment [13], in [15], in experiment [16], in experiment [17], in [18] and in experiment [19] was “inactive” throughout. The Potency result in [20] is “inactive”. Besides, in [14], the Potency was 8.63 µM (active) and inactive.
Regarding `CCCCC(=O)O`, the Potency entry in experiment [1], in experiment [2], in [3], in [4], in experiment [5] and in experiment [6] was “inactive” each time. The Potency result in [7], in experiment [8], in experiment [9], in experiment [10], in [11] and in [12] was “inactive” throughout. The Potency result in experiment [13], in experiment [14], in experiment [15], in [16], in [17] and in [18] was “inactive” each time. Besides, the Potency entry in [19] and in experiment [20] was “inactive” in each case.
Take `COc1ccc([C@@H]2CC(=O)c3c(O)cc(O[C@@H]4O[C@H](CO[C@@H]5O[C@@H](C)[C@H](O)[C@@H](O)[C@H]5O)[C@@H](O)[C@H](O)[C@H]4O)cc3O2)cc1OC`: the Potency result in experiment [1], in experiment [2], in [3], in experiment [4], in experiment [5] and in experiment [6] was “inactive” each time. Also, the Potency result in [7], in experiment [8], in experiment [9], in [10], in experiment [11] and in [12] was “inactive” each time. The Potency entry in experiment [13], in experiment [14], in experiment [15], in experiment [16], in experiment [17] and in [18] was “inactive” each time. The Potency entry in experiment [19] and in experiment [20] was “inactive” each time.
On to `C=CCOC(=O)CC(C)C`, for which the Potency result in [1], in [2], in experiment [3], in experiment [4], in experiment [5] and in [6] was “inactive” each time. Also, the Potency result in [7], in experiment [8], in experiment [9], in experiment [10], in experiment [11] and in experiment [12] was “inactive” each time. Also, the Potency entry in [13], in [14], in experiment [15], in experiment [16], in experiment [17] and in [18] was “inactive” each time. Moreover, the Potency entry in experiment [19] and in experiment [20] was “inactive” throughout.
Turning to `COc1cc(C=O)ccc1O`, the Potency entry in experiment [1], in experiment [2], in experiment [3], in [4], in [5] and in experiment [6] was “inactive” each time. The Potency result in [7], in experiment [8], in experiment [9], in experiment [10], in experiment [11] and in experiment [12] was “inactive” in each case. The Potency entry in experiment [13], in experiment [14], in experiment [15], in [16], in [17] and in experiment [18] was “inactive” in each case. The Potency result in [19] and in experiment [20] was “inactive” in each case.
As to `CC[Si](OC(C)=O)(OC(C)=O)OC(C)=O`, the Potency result in [1], in experiment [2], in experiment [3], in experiment [4], in [5] and in experiment [6] was “inactive” in each case. The Potency result in [7], in [8], in experiment [9], in experiment [10], in experiment [11] and in experiment [12] was “inactive” in each case. In addition, the Potency result in [13], in experiment [14], in experiment [15], in [16], in [17] and in experiment [18] was “inactive” in each case. Also, the Potency entry in [19] and in experiment [20] was “inactive” each time.
For the compound `NCCN`, the Potency result in experiment [1], in experiment [2], in experiment [3], in experiment [4], in [5] and in [6] was “inactive” throughout. Besides, the Potency result in experiment [7], in [8], in [9], in experiment [10], in [11] and in experiment [12] was “inactive” throughout. Besides, the Potency result in experiment [13], in [14], in experiment [15], in experiment [16], in [17] and in [18] was “inactive” in each case. For the same compound, the Potency result in [19] and in experiment [20] was “inactive” in each case.
